{"source": "PubChem BioAssay (Tox21)", "note": "Inconclusive results are not listed. Entries that show only a call come without a potency. Values without a mark were called inactive. Activity calls are given as the source filed them. The call rests on the fitted dose curve; in most records, active means well fitted activation curve with a large enough effect in the signal ratio in the repeat runs (not every such curve was filed as active); inconclusive means weak or mixed curves; inactive means flat fitted curve, though single readings scatter; the % refers to the signal ratio.", "data": [{"test": "qHTS assay to identify small molecule agonists of H2AX (AID 1224845)", "details": "CHO-K1 phospho-H2AX Ser139 HTRF, 3 h; series mostly up to 154 µM", "description": "National Center for Advancing Translational Sciences [NCATS]\nNIH Chemical Genomics Center [NCGC]\nU.S. Environmental Protection Agency [EPA]\nNational Institutes of Environmental Health Sciences [NIEHS]\nNational Toxicology Program [NTP]\nU.S. Food and Drug Administration [FDA]\nHTRF phospho-H2AX (Ser139) assay (Cisbio Bioassays, US) enables the quantitative detection of the histone variant H2AX when phosphorylated on serine 139. When double-stranded DNA breaks, either by ionizing radiation or endogenous physiological processes, H2AX becomes phosphorylated at Ser139. This phospho-Ser139 serves as a sensitive biomarker for the detection of such breaks, localizing the site of DNA repair. So, HTRF phospho-H2AX Ser139 is a pertinent assay to study genome stability, the cell cycle, DNA repair, and it serves as a biomarker for cancer, and to understand aging. Wild type CHO-K1 cells were used to identify the inducers of Phospho-H2AX Ser 139 from the Tox21 10K compound collections.\nTox21 Assay Protocol Summary:\nThe CHO-K1 cells suspended in culture medium containing 10% FBS were dispensed at 1000 cells/ 3 ul/well in 1536-well white wall/solid bottom plates (Greiner Bio-One North America, NC) using a Multidrop Combi (Thermo Fisher Scientific Inc., Waltham, MA). After the assay plates were incubated at 37C overnight, 23 nl of compounds at 15 concentrations (from 5-48 columns) or positive control (from 1 to 4 columns) were transferred to the assay plates using a Pintool station (Wako, San Diego, CA) into each well resulting in a final DMSO concentration of 0.76%. After 3hr incubation at 37C, 1 uL/well Supplemented Lysis buffer (diluted 100 fold blocking reagent in lysis buffer) (HTRF Phospho-H2A.X (S139) Assay kit from Cisbio US Inc., Bedford, MA) was added using a Flying Reagent Dispenser (FRD) (Aurora Discovery, CA). After 10sec spin at 1000 rpm in a plate centrifuge, the assay plates were incubated at room temperature for 30 min. Then followed by the addition of 1 uL/well detection buffer (containing a mixture of two antibodies, one labeled with cryptate, Anti pH2AX (S139)-K and another labeled with d2, Anti H2AX-d2) using FRD. After incubation at room temperature for 24 hr, the time resolved fluorescence at excitation 320 nm and emissions at 665 nm and 620 nm was measured using an Envision plate reader (PerkinElmer, Waltham, MA).", "values": [{"smiles": "CC(CO)Oc1ccccc1", "note": "(stereo not given)", "Potency": "inactive"}, {"smiles": "CC(C)(C)C1CCC(=O)CC1", "Potency": "inactive"}, {"smiles": "Cc1cccc2cccnc12", "Potency": "inactive"}, {"smiles": "C=Cc1ccccc1C=C", "Potency": "inactive"}, {"smiles": "COc1cc(/C=C/c2ccccc2)oc(=O)c1", "Potency": "inactive"}, {"smiles": "C[C@H]1NCc2cc(-c3ccc4c(=O)c(C(=O)O)cn(C5CC5)c4c3OC(F)F)ccc21", "activation (H2AX phosphorylation)": "4.25% [at 31.6 µM]"}, {"smiles": "CC1(C)CCC[C@]2(C)[C@H]3CCO[C@]3(C)CC[C@@H]12", "Potency": "inactive"}, {"smiles": "Cc1c(C)c2c(c(C)c1OC(=O)c1cccnc1)CC[C@@](C)(CCC[C@H](C)CCC[C@H](C)CCCC(C)C)O2", "Potency": "inactive"}, {"smiles": "Cc1cc(C(C#N)c2ccc(Cl)cc2)c(Cl)cc1NC(=O)c1cc(I)cc(I)c1O", "note": "(stereo not given)", "Potency": "inactive"}, {"smiles": "Cc1ccc(C)cc1", "Potency": "inactive"}, {"smiles": "CCc1ccc(Br)cc1", "Potency": "inactive"}, {"smiles": "Cc1cccc(C(=O)O)c1O", "Potency": "inactive"}, {"smiles": "CCC(COC(=O)CCS)(COC(=O)CCS)COC(=O)CCS", "Potency": "inactive"}, {"smiles": "CCC(C)n1ncn(-c2ccc(N3CCN(c4ccc(OC[C@H]5CO[C@](Cn6cncn6)(c6ccc(Cl)cc6Cl)O5)cc4)CC3)cc2)c1=O", "note": "(stereo not given in full)", "Potency": "inactive"}, {"smiles": "O=C(O)c1cc(-c2ccc(F)cc2F)ccc1O", "Potency": "inactive"}, {"smiles": "S=c1nccc[nH]1", "Potency": "inactive"}, {"smiles": "NC(=S)NC(N)=S", "Potency": "inactive"}, {"smiles": "Nc1ccc(C(=O)O)c(O)c1", "Potency": "inactive"}, {"smiles": "O=C1CCc2ccc(OCCCCN3CCN(c4cccc(Cl)c4Cl)CC3)cc2N1", "Potency": "inactive"}, {"smiles": "OCC(F)(F)F", "Potency": "inactive"}, {"smiles": "O=C(O)Cc1ccccc1Nc1c(Cl)cccc1Cl", "Potency": "inactive"}, {"smiles": "CN(C)Cc1ccccc1O", "Potency": "inactive"}, {"smiles": "C=CC(=O)Nc1cc2c(Nc3ccc(F)c(Cl)c3)ncnc2cc1OCCCN1CCOCC1", "Potency": "inactive"}, {"smiles": "CCCCCCC1CCCC(=O)O1", "note": "(stereo not given)", "Potency": "inactive"}, {"smiles": "C#Cc1ccc(-c2ccccc2F)cc1", "Potency": "inactive"}, {"smiles": "CCC(CC)(CC(=O)Nc1cccc(/C=C/c2nc(C3CCC3)cs2)c1)C(=O)O", "Potency": "inactive"}, {"smiles": "Cc1cccc(C)c1NC(=O)c1ccc(N)cc1", "Potency": "inactive"}, {"smiles": "Cl[Si](Cl)(c1ccccc1)c1ccccc1", "Potency": "inactive"}, {"smiles": "CC1=CCC(=C(C)C)CC1", "Potency": "inactive"}, {"smiles": "CCC(C)[O-].CCC(C)[O-].CCOC(=O)/C=C(/C)[O-].[Al+3]", "Potency": "inactive"}, {"smiles": "COCCOc1cc2cc(C(=O)NC3CCN(C(C)C)CC3)n(CC(=O)Nc3ccc(Cl)cn3)c2cn1", "Potency": "inactive"}, {"smiles": "Fc1ccc(C(c2ccc(F)cc2)N2CCNCC2)cc1", "Potency": "inactive"}, {"smiles": "Cc1ccc(C(C)C)cc2c(C)ccc1-2", "Potency": "inactive"}, {"smiles": "S=C([S-])NCCNC(=S)[S-].S=C([S-])NCCNC(=S)[S-].[Mn+2].[Zn+2]", "Potency": "inactive"}, {"smiles": "CCC(C)(CCC(C)C)C(=O)[O][Sn]([CH3])([CH3])[O]C(=O)C(C)(CC)CCC(C)C", "note": "(stereo not given)", "Potency": "inactive"}, {"smiles": "CC(C)(c1cc(Br)c(OCC(Br)CBr)c(Br)c1)c1cc(Br)c(OCC(Br)CBr)c(Br)c1", "note": "(stereo not given)", "Potency": "inactive"}, {"smiles": "CCCNCCC", "Potency": "inactive"}, {"smiles": "CC(C)(C)NSc1nc2ccccc2s1", "Potency": "inactive"}, {"smiles": "CCCCCCCCCCCCCCCC[N+](C)(C)CC", "Potency": "inactive"}, {"smiles": "O=[N+]([O-])c1cccc(C(F)(F)F)c1", "Potency": "inactive"}]}]}
